{"source": "PubChem BioAssay AID1814", "about": "(Broad Institute, 2009)", "note": "Among all 300,000 compounds or so, about 22,000 (7.3%) were called active. Another 2% or so got no clear call; they are omitted. This is one part of a sample in which actives are shown more often than they occur. Values without a mark were called inactive. No stated cut-off is given here; in the data, active means activity score below about -60%; inconclusive means mostly about -28% to -61%; inactive means positive scores."}
{"experiment": "Activators working through SNCA 5'UTR binding (MLPCN) (AID 1814)", "conditions": "alpha-synuclein 5'UTR reporter, activators screen; active compounds read low; tested at 7.5 µM"}
{"smiles": "CCOC(=O)c1cn[nH]c1NC(=S)Nc1ccccc1", "activity score": "-131% (active)"}
{"smiles": "COc1ccc(-c2nnc(SCC(=O)c3cccs3)o2)c(OC)c1", "activity score": "-106% (active)"}
{"smiles": "Cn1ccnc1-c1nnn(-c2ccc(F)cc2)n1", "activity score": "-89.8% (active)"}
{"smiles": "Cc1nn(-c2ccccc2)c(Cl)c1/C=C/C(=O)c1ccc(O)cc1", "activity score": "-125% (active)"}
{"smiles": "CCOC(=O)c1cnc(-n2nc(C)cc2C)nc1NNc1cc(C)nc(-c2ccccc2)n1", "activity score": "105%"}
{"smiles": "O=C(c1cccs1)N1CCCC(c2nc(-c3ccc(F)cc3)no2)C1", "note": "(stereo unspecified)", "activity score": "-91.6% (active)"}
{"smiles": "Oc1ccc(CNc2ccccc2O)cc1", "activity score": "-62.2% (active)"}
{"smiles": "O=C(/C=C/c1ccc2c(c1)OCCO2)c1ccc(O)cc1", "activity score": "-260% (active)"}
{"smiles": "O=C(Nc1nc2ccccc2s1)c1ccc2c(c1)OCO2", "activity score": "53.7%"}
{"smiles": "O=C(NC(Nc1nc2ccc([N+](=O)[O-])cc2s1)(C(F)(F)F)C(F)(F)F)c1ccccc1", "activity score": "94.1%"}
{"smiles": "FC(F)Oc1ccc(NC(=S)NCc2ccco2)cc1Cl", "activity score": "-62.2% (active)"}
{"smiles": "Brc1ccccc1/C=N/Nc1nc2ccccc2o1", "activity score": "-126% (active)"}
{"smiles": "N#Cc1ccc(C2N=C(c3ccccc3)NO2)cc1", "note": "(stereo unspecified)", "activity score": "-107% (active)"}
{"smiles": "COC(=O)c1sccc1NC(=S)Nc1ccc(C)cc1", "activity score": "-77.8% (active)"}
{"smiles": "COc1ccc(/C=N/Nc2nc3ccccc3c(=O)[nH]2)cc1", "activity score": "-125% (active)"}
{"smiles": "CCCCC(O)(CCCC)C(=O)NN(C(=O)CCl)c1ccccc1", "activity score": "-67.8% (active)"}
{"smiles": "COc1ccc(/C=N/OCc2ccccc2C#N)c(OC)c1", "activity score": "-182% (active)"}
{"smiles": "OCCCN1c2ccccc2Nc2nnc(-c3ccccc3)cc21", "activity score": "-189% (active)"}
{"smiles": "CCCNC(=O)c1c(Cl)cnn1-c1ccc(C)cc1", "activity score": "-137% (active)"}
{"smiles": "COc1cccc(NC(=S)NCc2ccccn2)c1", "activity score": "-101% (active)"}
{"smiles": "Nc1c(C(=O)c2cccs2)sc2nsc(SCCN3CCCCC3)c12", "activity score": "-213% (active)"}
{"smiles": "COc1ccc(N2C(=O)c3ccccc3NC2c2ccc(OC)c(CN3CCOCC3)c2)cc1", "note": "(stereo unspecified)", "activity score": "-72.6% (active)"}
{"smiles": "Cc1ccn(-c2cccc(-n3ccc(C)n3)n2)n1", "activity score": "-93% (active)"}
{"smiles": "Cc1ccsc1C(=O)N/N=C/c1ccc([N+](=O)[O-])cc1", "activity score": "-154% (active)"}
{"smiles": "CC12CCC(C(=O)N(NC(=O)c3ccccc3O)C1=O)C2(C)C", "note": "(stereo unspecified)", "activity score": "67.6%"}
{"smiles": "NC(=O)c1sc2nc3c(c(-c4ccccc4)c2c1N)CCC3", "activity score": "56.2%"}
{"smiles": "COc1ccc(C)c(Cn2c(-c3nonc3N)nc3ccccc32)c1", "activity score": "76.2%"}
{"smiles": "CCOc1ccc(C(=O)Nc2cccc(SC)c2)cc1", "activity score": "-168% (active)"}
{"smiles": "CCN(CC)S(=O)(=O)c1cc(C(=O)Nc2ccccn2)ccc1C", "activity score": "-79.9% (active)"}
{"smiles": "COc1cc(OC)cc(-c2nc(=S)n3ccsc3n2)c1", "activity score": "-77.6% (active)"}
{"smiles": "Cc1ccc2nc(Nc3ccccc3)cc(C)c2c1", "activity score": "-82.2% (active)"}
{"smiles": "O=C(CSC(=S)N1CCCCC1)c1c(F)cccc1F", "activity score": "-175% (active)"}
{"smiles": "CCOC(=O)c1[nH]c2c(c1C)C(=O)CC(c1ccc(N(C)C)cc1)C2", "note": "(stereo unspecified)", "activity score": "-105% (active)"}
{"smiles": "O=C(N/N=C/c1ccc([N+](=O)[O-])cc1)c1c[nH]c2ccccc12", "activity score": "-66.7% (active)"}
{"smiles": "Clc1cccc(-c2nc3nc4ccccc4nc3n2Cc2ccco2)c1", "activity score": "-77.2% (active)"}
{"smiles": "CCc1cc(C(N)=O)c(NC(=O)c2ccc(OC)cc2)s1", "activity score": "-174% (active)"}
{"smiles": "Cc1cccc(-c2noc(-c3ccc(F)cc3)n2)c1", "activity score": "-101% (active)"}
{"smiles": "c1ccc(CCN2CN=C(Nc3nc4ccccc4o3)NC2)cc1", "activity score": "-174% (active)"}
{"smiles": "O=C1c2ccccc2C(=O)N1CCOc1ccc(F)cc1", "activity score": "-91.2% (active)"}
{"smiles": "O=C(CSc1cccc[n+]1[O-])c1ccc(-c2ccccc2)cc1", "activity score": "-146% (active)"}
{"smiles": "CN(C)c1ccc(/C=C/C(=O)c2ccc(O)cc2)cc1[N+](=O)[O-]", "activity score": "-203% (active)"}
{"smiles": "COc1cc2ccccc2cc1C(=O)Nc1nc(C)c(C(C)=O)s1", "activity score": "-106% (active)"}
{"smiles": "COc1cc(N=Cc2c(O)[nH]c3ccccc23)cc(OC)c1OC", "activity score": "81%"}
{"smiles": "COC(=O)c1ccc(Sc2ccc(F)cc2)c(N)c1", "activity score": "-107% (active)"}
{"smiles": "Cn1c(=NC(=O)c2cnccn2)sc2ccccc21", "activity score": "-97.9% (active)"}
{"smiles": "O=C(NC1=NCCS1)c1ccc(Cl)s1", "activity score": "-112% (active)"}
{"smiles": "CCCCOc1ccc(-c2nnc(-c3ccco3)o2)cc1", "activity score": "60.2%"}
{"smiles": "CCCC1(C(=O)OC)NC(c2ccco2)C2C(=O)N(C)C(=O)C21", "note": "(stereo unspecified)", "activity score": "27.8%"}
{"smiles": "O=C(CN1CCCCCC1)Nc1c(Cl)cc(Cl)cc1Cl", "activity score": "-86.3% (active)"}
{"smiles": "COC(=O)c1ccc(CSc2nncn2C)cc1", "activity score": "-112% (active)"}
{"smiles": "C/C(=N\\Nc1ncc(Cl)cc1Cl)c1ccc(S(=O)(=O)NCc2ccco2)cc1", "activity score": "-141% (active)"}
{"smiles": "CCCC(=O)N=c1sc2cccc(F)c2n1C", "activity score": "-76.7% (active)"}
{"smiles": "Cc1cccn2c(=O)c(C=O)c(Nc3ccc(S(N)(=O)=O)cc3)nc12", "activity score": "-500% (active)"}
{"smiles": "c1ccc(CN=C2Nc3ccccc3CS2)nc1", "activity score": "-111% (active)"}
{"smiles": "O=c1oc2ccccc2cc1-c1csc(Nc2ccc(O)cc2)n1", "activity score": "-171% (active)"}
{"smiles": "O=C(/C=C/c1ccc(Cl)cc1Cl)NCc1ccco1", "activity score": "-119% (active)"}
{"smiles": "O=[N+]([O-])c1cc(Br)c(O)c(/C=N/Nc2nc3ccccc3s2)c1", "activity score": "-87.6% (active)"}
{"smiles": "COc1cccc(NC(C)=[N+](C)CCNS(=O)(=O)c2ccc(Cl)cc2)c1", "activity score": "-156% (active)"}
{"smiles": "CCOC(=O)c1cccc(NC(=O)c2ccc(F)cc2F)c1", "activity score": "-127% (active)"}
{"smiles": "COc1ccc(C(=O)Nc2ccc3c(c2)OCO3)cc1OC", "activity score": "-100% (active)"}
{"smiles": "CCn1c(=N)n(CC(=O)c2cccc(OC)c2)c2ccccc21", "activity score": "-124% (active)"}
{"smiles": "COc1ccc(C(=O)CCc2ccccc2O)c(OC)c1", "activity score": "-128% (active)"}
{"smiles": "O=C(Nc1ccc(Cl)cn1)Nc1cccs1", "activity score": "-78.6% (active)"}
{"smiles": "Cc1ccc(NC(=O)c2csc3c2CCCC3)cc1", "activity score": "-158% (active)"}
{"smiles": "COc1cccc(C(=O)Nc2cc3c(cc2Br)OCCCO3)c1", "activity score": "-98.2% (active)"}
{"smiles": "CN1C(=O)/C(=C\\c2cc(Br)cs2)c2ccccc21", "activity score": "-188% (active)"}
